Pol eta inh: inhibitors of human DNA polymerase eta | Q9Y253 | recombinant Pol eta, fluorescent DNA replication assay | Potency, µM (doses to about 114 µM), inactives show top-dose activity change, negative = inhibition, hits mostly inhibitors | 390,000 compounds, 1.2% hits | AID 588591; further: on the % scale 0 is the no-effect control and ±100 the full control effect
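Pol eta at 10 nM preincubated with compounds 15 min at room temperature; reaction started with fluorescent substrate (50 nM final) and read kinetically at 0 and 10 min.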
TDP1 inh: blocks human tyrosyl-DNA phosphodiesterase 1 | Potency, µM (top dose mostly 130 µM), inactives show at the top dose activity change, negative = inhibition, actives largely listed as inhibitors | AID 485290 | recombinant TDP1, AlphaScreen DNA substrate cleavage | 350,000 compounds, 0.28% hits; further: on the % scale 0 is the no-effect control and ±100 the full control effect; nearly all actives have a fitted effect of over 40% in size
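Steps: enzyme plus compound, 15 min RT; add biotin/phosphotyrosine-FITC oligonucleotide (15 nM final), react 5 min; add donor/acceptor beads (10 ug/ml final), 10 min; read AlphaScreen. Tdp1 at 1 nM final.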
POLB inh: inhibitors of human DNA polymerase beta. AID 485314. Potency, µM (top dose mostly 114 µM), for the others: at the highest dose activity change, negative = inhibition, most hits filed as inhibitors. Pol beta primer extension/strand displacement, fluorescence kinetic. 340,000 compounds, 1.3% hits; further: on the % scale 0 is the no-effect control and ±100 the full control effect
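Enzyme-only controls used 10 nM Pol beta; buffer lacking enzyme served as negative control. Compound preincubated 15 min, then 50 nM substrate added; 0 and 10 min reads at room temperature.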
FEN1 inhibitor: blocks human flap endonuclease 1; P39748; Recombinant FEN1 flap cleavage, fluorescence, 15 min; Potency, µM (doses to about 114 µM), inactives show at the top dose activity change, negative = inhibition, most hits filed as inhibitors; 390,000 compounds, 0.35% hits; further: on the % scale 0 is the no-effect control and ±100 the full control effect; nearly all actives have a fitted effect of over 65% in size
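Enzyme 10 nM, 15 min RT preincubation with compound; start with substrate 50 nM final; reads at 0 and 15 min; qHTS titration, four-parameter Hill fit.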
POLI inh: blocks human DNA polymerase iota activity. Q9UNA4. Pol iota fluorescent replication assay, 10 min. Potency, µM (doses to about 115 µM), for the others: top-dose activity, negative = inhibition, most hits filed as inhibitors. 390,000 compounds, 1% hits. AID 588590
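Pol iota at 10 nM preincubated 15 min with compounds at room temperature; reaction started with fluorescent substrate, 50 nM final. Fluorescence read kinetically at 0 and 10 min; buffer-only wells as negative control.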
POLK inh: inhibitors of human DNA polymerase kappa; 400,000 compounds, 0.53% hits; purified Pol kappa, fluorescent DNA synthesis assay, 10 min; Potency, µM (doses to about 107 µM), inactives show at the top dose activity, negative = inhibition, most hits filed as inhibitors; further: on the % scale 0 is the no-effect control and ±100 the full control effect
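Activity was followed as the change in fluorescence between reads at 0 and 10 min after starting the reaction with 50 nM substrate. Beforehand, 10 nM polymerase had been preincubated with compound for 15 min at room temperature.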
* hit, by the source's call; ? = inconclusive; nt = no result shown; ! = a repeat was not active; [ ] = remark or other dose. An excerpt weighted towards active compounds, which were near 2.4% of everything screened. The call rests on the fitted dose curve; in most records, active means well fitted curve in the direction sought with a large enough effect; inconclusive means small, poorly fitted or top-dose-only effect, or another doubt; inactive means no such curve, though single readings can be large; an effect the other way counts as inactive or inconclusive. Potency means the concentration at half of the fitted maximal effect.

SMILES	Pol eta inh	TDP1 inh	POLB inh	FEN1 inhibitor	POLI inh	POLK inh
CC1(C)c2ccccc2N(CC(N)=O)C12C=Cc1ccccc1O2 (stereo not given)	-10%	nt	6%	-2%	-23%	-16%
S=C1NC2=C(CCC/C2=C\c2ccc(Cl)cc2)C(c2ccc(Cl)cc2)N1 (stereo not given)	-13%	4%	-19%	17%	171%	-6%
Nc1scc2c(C(=O)N/N=C/c3ccc(Cl)cc3)nn(-c3ccccc3)c(=O)c12	-5%	nt	23%	0%	6.3µM*	?
CCOC(=O)c1c(C)n(-c2ccccc2)c2ccc(OC(=O)c3ccccc3NC(=O)C(C)(C)C)cc12	-11%	2%[12.3 µM]	-1%	-20%	?	-23%
C/C(=N\Nc1ccc(Cl)c(C(=O)O)c1)c1cc2ccccc2o1	-20%	9%	16%	3%	99%	-3%
CN(C)c1ccc(CN(C(=O)/C=C/c2ccco2)C2CCS(=O)(=O)C2)cc1 (stereo not given)	-2%	5%	30%	5%	167%	-4%
COc1cccc(C2c3c(ncn(-c4cccc(C#N)c4)c3=N)Oc3ccc4ccccc4c32)c1 (stereo not given)	nt	3%	nt	nt	nt	nt
CCN(CC)Cc1c(O)c(Cl)cc2c(C)c(C)c(=O)oc12	-4%	0%	8%	2%	-1%	-7%
CCOc1cc(/C=C2\CN(C)C/C(=C\c3ccc(O)c(OCC)c3)C2=O)ccc1O	45µM*	nt	20%	-7%	?	-26%
COc1cc2c(NC3CCN(C)CC3)nc(N3CCCN(C)CC3)nc2cc1OCCCCCCN(C)C	nt	nt	nt	22µM*	?	-10%
O=C(CCCOc1ccc(Cl)cc1Cl)Nc1ccccc1C(=O)O	-12%	nt	10%	-7%	28%	-18%
CN(C)c1ccc(/C=C/c2sc3ccccc3[n+]2Cc2ccccc2)cc1	nt	nt	nt	?	79µM*	?
O=C(O)c1c(Cl)c(Cl)c(Cl)c(Cl)c1-c1c2cc(I)c(=O)c(I)c-2oc2c(I)c(O)c(I)cc12	nt	29%	nt	nt	nt	12µM*
CC(=O)Oc1cc(OC(C)=O)c2c(=O)cc(-c3ccc(OC(C)=O)c(OC(C)=O)c3)oc2c1	nt	13%	nt	nt	nt	8.9µM*
O=C(COc1ccc(F)cc1)NCCc1nc2ccccc2[nH]1	-3%	3%	2%	6%	-1%	-16%
COc1ccc(NC(=O)Cn2nnc(C(=O)NCc3ccccc3)c2N)c(OC)c1	10%	-3%	?	11%	?	2%[60.1 µM]
O=C(O)c1cc2cccc([N+](=O)[O-])c2[nH]1	nt	nt	nt	?	71µM*!	45µM*!
C=CCc1cccc2cc(-c3nc4ccc(C)cc4[nH]3)c(=O)oc12	nt	0%	7%	?	?	-7%[60.1 µM]
COc1ccc(COc2ccsc2C(=O)Nc2ccc(Cl)c(Cl)c2)cc1	?	4%	35µM*	4%	45%	-1%
COc1ccc(CC(=O)NO)cc1OC	nt	nt	nt	18%	13%	9%
O=C(Cc1cccs1)NC1C(=O)N2C(C(=O)[O-])=C(C[n+]3ccccc3)CSC12 (stereo not given)	nt	2.2µM*	nt	nt	nt	3.5µM*
O=C(O)COc1ccc(/C=C/C(=O)c2ccc(C3CCCCC3)cc2)cc1	40µM*	nt	?	0%	?	-6%
O=C(CN1C(=O)NC2(CCOc3ccccc32)C1=O)c1ccc[nH]1 (stereo not given)	?	nt	nt	18%	40µM*	-19%
Cc1cnnc2ccccc12	nt	nt	nt	-11%	-11%	-17%
O=C1C(=Cc2ccc(Br)o2)C(=O)c2ccccc21	0.79µM*	?	1.4µM*	14µM*	1.1µM*	?
CC(=O)c1cc2c(cc1O)OC(C)(C)C=C2	nt	22µM*	nt	nt	nt	-5%[60.1 µM]
CCSc1nc2c(c(=O)n(C)c(=O)n2C)n1Cc1ccc(Cl)cc1	?	nt	nt	3%	-14%	-9%
Cc1cc(C)c(Cn2c(=O)n(CCC(=O)NCCc3ccccc3)c(=O)c3ccccc32)c(C)c1	-23%	-2%	-13%	17%	22%	-21%
